# Laboratory results taken from the supplement of paper PMC10037445.
# In all, about 2,900 compounds were measured (“NF-kB SEAP reporter activity, fold change vs agonist alone”: median about 0.99, highest 2% from about 2.6 on). What follows is part of a selection rich in the highest values, with near analogues and random picks from the rest.
# What was measured:
# RAW-Dual [1] = assay: NF-kB SEAP reporter activity, fold change vs agonist alone; higher = enhanced NF-kB activity; details: library stock concentration (final ~1000-fold dilution): 10 mM
# Summary of the method: (§1)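 RAW-Dual macrophages (50,000 cells/well in DMEM, 384-well plates) received 50 nL of library stock by pin tool, then a PRR agonist 1 h later, and were kept at 37 °C, 5% CO2. After 20 hours, supernatant was read for IRF by QuantiLuc luminescence and for NF-κB by QuantiBlue absorbance at 620 nm. Reporter activity is fold change over agonist-alone wells. Cytotoxic wells had IncuCyte confluency below 70% of agonist controls in both mask sets.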
# RAW-Dual [2] = assay: NF-kB SEAP reporter activity, fold change vs agonist alone; cytotoxicity flag (confluency mask): not cytotoxic; higher = enhanced NF-kB activity
# Summary of the method: as §1
# RAW-Dual [3] = assay: NF-kB SEAP reporter activity, fold change vs agonist alone; cytotoxicity flag (confluency mask): cytotoxic (confluency <70% of control); higher = enhanced NF-kB activity
# Summary of the method: as §1
# [4] = cytotoxicity flag (confluency mask): not cytotoxic, agonist: Imiquimod (TLR7) […]
# [5] = cytotoxicity flag (confluency mask): not cytotoxic, agonist: MPLA (TLR4) […]
# [6] = agonist: ODN 1826 (TLR9) 0.5 ug/mL
# [7] = agonist: Pam2CSK4 (TLR2/6) 0.1 ug/mL
# [8] = agonist: Pam3CSK4 (TLR2/1) 0.1 ug/mL
compound,measurement,setting,value
CC#CCn1c(N2CCCC(N)C2)nc2c1c(=O)n(Cc1nc(C)c3ccccc3n1)c(=O)n2C (centres undefined),NF-kB SEAP reporter activity,RAW-Dual [1]; [4],0.851
same,NF-kB SEAP reporter activity,RAW-Dual [1]; [5],1
CC#CCn1c(N2CCCC(N)C2)nc2c1c(=O)n(Cc1nc(C)c3ccccc3n1)c(=O)n2C (centres undefined) (library stock concentration (final ~1000-fold dilution): 10 mM),NF-kB SEAP reporter activity,RAW-Dual [2]; agonist: LPS (TLR4) 0.1 ug/mL,1.31
same,NF-kB SEAP reporter activity,RAW-Dual [2]; [6],0.823
same,NF-kB SEAP reporter activity,RAW-Dual [2]; [7],1.05
same,NF-kB SEAP reporter activity,RAW-Dual [2]; [8],1.17
O=c1ccoc2cc(O)ccc12 (library stock concentration (final ~1000-fold dilution): 10 mM),NF-kB SEAP reporter activity,RAW-Dual [2]; agonist: LPS (TLR4) 0.1 ug/mL,1.85
same,NF-kB SEAP reporter activity,RAW-Dual [2]; [6],1.15
same,NF-kB SEAP reporter activity,RAW-Dual [2]; [7],1.04
same,NF-kB SEAP reporter activity,RAW-Dual [2]; [8],0.865
O=c1ccoc2cc(O)ccc12,NF-kB SEAP reporter activity,RAW-Dual [1]; [4],1.18
same,NF-kB SEAP reporter activity,RAW-Dual [1]; [5],1.15
CS(=O)(=O)CCNCc1ccc(-c2ccc3ncnc(Nc4ccc(OCc5cccc(F)c5)c(Cl)c4)c3c2)o1,NF-kB SEAP reporter activity,RAW-Dual [1]; [4],2.12
same,NF-kB SEAP reporter activity,RAW-Dual [1]; [5],2
CS(=O)(=O)CCNCc1ccc(-c2ccc3ncnc(Nc4ccc(OCc5cccc(F)c5)c(Cl)c4)c3c2)o1.Cc1ccc(S(=O)(=O)O)cc1.Cc1ccc(S(=O)(=O)O)cc1.O,NF-kB SEAP reporter activity,RAW-Dual [1]; [5],1.99
C=CC(=O)Nc1ccc2ncnc(Nc3ccc(OCc4cccc(F)c4)c(Cl)c3)c2c1.Cc1ccc(S(=O)(=O)O)cc1,NF-kB SEAP reporter activity,RAW-Dual [1]; [4],0.818
same,NF-kB SEAP reporter activity,RAW-Dual [1]; [5],0.445
CS(=O)(=O)CCNCc1ccc(-c2ccc3ncnc(Nc4ccc(OCc5cccc(F)c5)c(Cl)c4)c3c2)o1.Cc1ccc(S(=O)(=O)O)cc1.Cc1ccc(S(=O)(=O)O)cc1.O (library stock concentration (final ~1000-fold dilution): 10 mM),NF-kB SEAP reporter activity,RAW-Dual [2]; agonist: LPS (TLR4) 0.1 ug/mL,1.96
same,NF-kB SEAP reporter activity,RAW-Dual [2]; [6],0.24
same,NF-kB SEAP reporter activity,RAW-Dual [2]; [7],0.755
same,NF-kB SEAP reporter activity,RAW-Dual [2]; [8],0.786
CS(=O)(=O)CCNCc1ccc(-c2ccc3ncnc(Nc4ccc(OCc5cccc(F)c5)c(Cl)c4)c3c2)o1.Cc1ccc(S(=O)(=O)O)cc1.Cc1ccc(S(=O)(=O)O)cc1,NF-kB SEAP reporter activity,RAW-Dual [1]; [4],1.68
same,NF-kB SEAP reporter activity,RAW-Dual [1]; [5],1.56
Cc1cc(Nc2ncnc3ccc(-c4ccc(CNCCS(C)(=O)=O)o4)cc23)ccc1Oc1ccn2ncnc2c1 (library stock concentration (final ~1000-fold dilution): 10 mM),NF-kB SEAP reporter activity,RAW-Dual [2]; agonist: LPS (TLR4) 0.1 ug/mL,2.19
same,NF-kB SEAP reporter activity,RAW-Dual [2]; [6],0.229
same,NF-kB SEAP reporter activity,RAW-Dual [2]; [7],0.997
same,NF-kB SEAP reporter activity,RAW-Dual [2]; [8],0.811
CS(=O)(=O)CCNCc1ccc(-c2ccc3ncnc(Nc4ccc(OCc5cccc(F)c5)c(Cl)c4)c3c2)o1 (library stock concentration (final ~1000-fold dilution): 10 mM),NF-kB SEAP reporter activity,RAW-Dual [2]; agonist: LPS (TLR4) 0.1 ug/mL,2.56
same,NF-kB SEAP reporter activity,RAW-Dual [2]; [6],0.324
same,NF-kB SEAP reporter activity,RAW-Dual [2]; [7],0.657
same,NF-kB SEAP reporter activity,RAW-Dual [2]; [8],1.19
C=CC(=O)Nc1ccc2ncnc(Nc3ccc(OCc4cccc(F)c4)c(Cl)c3)c2c1.Cc1ccc(S(=O)(=O)O)cc1 (library stock concentration (final ~1000-fold dilution): 10 mM),NF-kB SEAP reporter activity,RAW-Dual [2]; agonist: LPS (TLR4) 0.1 ug/mL,0.275
same,NF-kB SEAP reporter activity,RAW-Dual [2]; [6],0.575
same,NF-kB SEAP reporter activity,RAW-Dual [2]; [7],0.254
same,NF-kB SEAP reporter activity,RAW-Dual [2]; [8],0.377
CC1COC(Nc2ccc3ncnc(Nc4ccc(OCc5nccs5)c(Cl)c4)c3c2)=N1 (centres undefined),NF-kB SEAP reporter activity,RAW-Dual [1]; [4],1.28
same,NF-kB SEAP reporter activity,RAW-Dual [1]; [5],1.03
CS(=O)(=O)CCNCc1ccc(-c2ccc3ncnc(Nc4ccc(OCc5cccc(F)c5)c(Cl)c4)c3c2)o1.Cc1ccc(S(=O)(=O)O)cc1.Cc1ccc(S(=O)(=O)O)cc1 (library stock concentration (final ~1000-fold dilution): 10 mM),NF-kB SEAP reporter activity,RAW-Dual [2]; agonist: LPS (TLR4) 0.1 ug/mL,4.16
same,NF-kB SEAP reporter activity,RAW-Dual [2]; [6],0.272
same,NF-kB SEAP reporter activity,RAW-Dual [2]; [7],0.851
same,NF-kB SEAP reporter activity,RAW-Dual [2]; [8],1.14
CC1COC(Nc2ccc3ncnc(Nc4ccc(OCc5nccs5)c(Cl)c4)c3c2)=N1 (centres undefined) (library stock concentration (final ~1000-fold dilution): 10 mM),NF-kB SEAP reporter activity,RAW-Dual [2]; agonist: LPS (TLR4) 0.1 ug/mL,0.991
same,NF-kB SEAP reporter activity,RAW-Dual [2]; [6],0.507
same,NF-kB SEAP reporter activity,RAW-Dual [2]; [7],0.602
same,NF-kB SEAP reporter activity,RAW-Dual [2]; [8],0.911
Cc1cc(Nc2ncnc3ccc(-c4ccc(CNCCS(C)(=O)=O)o4)cc23)ccc1Oc1ccn2ncnc2c1,NF-kB SEAP reporter activity,RAW-Dual [1]; [4],1.08
same,NF-kB SEAP reporter activity,RAW-Dual [1]; [5],1.53
CCCC1CC(C(=O)NC(C(C)Cl)C2OC(SC)C(O)C(O)C2O)N(C)C1 (centres undefined) (library stock concentration (final ~1000-fold dilution): 10 mM),NF-kB SEAP reporter activity,RAW-Dual [2]; agonist: LPS (TLR4) 0.1 ug/mL,1.14
same,NF-kB SEAP reporter activity,RAW-Dual [2]; [6],1.04
same,NF-kB SEAP reporter activity,RAW-Dual [2]; [7],1.04
same,NF-kB SEAP reporter activity,RAW-Dual [2]; [8],1.17
CCCC1CC(C(=O)NC(C(C)Cl)C2OC(SC)C(O)C(O)C2O)N(C)C1 (centres undefined),NF-kB SEAP reporter activity,RAW-Dual [1]; [4],1.02
same,NF-kB SEAP reporter activity,RAW-Dual [1]; [5],1.07
COc1cccc2c1C(=O)c1c(O)c3c(c(O)c1C2=O)CC(O)(C(C)=O)CC3OC1CC(N)C(O)C(C)O1.Cl (centres undefined),NF-kB SEAP reporter activity,"RAW-Dual [1]; cytotoxicity flag (confluency mask): cytotoxic (confluency <70% of control), agonist: Imiquimod (TLR7) […]",0.365
same,NF-kB SEAP reporter activity,"RAW-Dual [1]; cytotoxicity flag (confluency mask): cytotoxic (confluency <70% of control), agonist: MPLA (TLR4) […]",0.213
COc1cccc2c1C(=O)c1c(O)c3c(c(O)c1C2=O)CC(O)(C(C)=O)CC3OC1CC(N)C(O)C(C)O1.Cl (centres undefined) (library stock concentration (final ~1000-fold dilution): 10 mM),NF-kB SEAP reporter activity,RAW-Dual [3]; agonist: LPS (TLR4) 0.1 ug/mL,0.249
same,NF-kB SEAP reporter activity,RAW-Dual [3]; [6],0.191
same,NF-kB SEAP reporter activity,RAW-Dual [3]; [7],0.0932
same,NF-kB SEAP reporter activity,RAW-Dual [3]; [8],0.195
CC1CN(CC(Cc2ccccc2)C(=O)NCC(=O)O)CCC1(C)c1cccc(O)c1 (centres undefined),NF-kB SEAP reporter activity,RAW-Dual [1]; [4],1.03
same,NF-kB SEAP reporter activity,RAW-Dual [1]; [5],1.01
CC1CN(CC(Cc2ccccc2)C(=O)NCC(=O)O)CCC1(C)c1cccc(O)c1 (centres undefined) (library stock concentration (final ~1000-fold dilution): 10 mM),NF-kB SEAP reporter activity,RAW-Dual [2]; agonist: LPS (TLR4) 0.1 ug/mL,1.51
same,NF-kB SEAP reporter activity,RAW-Dual [2]; [6],1.01
same,NF-kB SEAP reporter activity,RAW-Dual [2]; [7],0.937
same,NF-kB SEAP reporter activity,RAW-Dual [2]; [8],0.609
Cn1cc(Nc2nccc(N3CC4CCC(C3)N4C(=O)C3CC3(F)F)n2)cn1 (centres undefined) (library stock concentration (final ~1000-fold dilution): 10 mM),NF-kB SEAP reporter activity,RAW-Dual [2]; agonist: LPS (TLR4) 0.1 ug/mL,0.973
same,NF-kB SEAP reporter activity,RAW-Dual [2]; [6],1.3
same,NF-kB SEAP reporter activity,RAW-Dual [2]; [7],1.69
same,NF-kB SEAP reporter activity,RAW-Dual [2]; [8],2.02
